According to PubChem BioAssay (NCI):
About 83,000 compounds went through this panel and 20% of them were active in at least one assay; those are over-represented in the sample as a whole.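 Values shown are percent growth following 48 h exposure of cells in 96-well plates to a single concentration of compound; below 10 was considered active.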 Calls of active or inactive are those of the source.

How the values were obtained:
Test in all cases: NCI-60 one-dose screen, 48 h (100 = growth as untreated, 0 = no growth, -100 = all killed)
Details in all cases: 10 µM unless noted
MOLT-4 leukemia = tested on: MOLT-4 leukemia
SR leukemia = tested on: SR leukemia
RPMI-8226 leukemia = tested on: RPMI-8226 leukemia
OVCAR-8 ovarian = tested on: OVCAR-8 ovarian
OVCAR-5 ovarian = tested on: OVCAR-5 ovarian
OVCAR-4 ovarian = tested on: OVCAR-4 ovarian
SK-OV-3 ovarian = tested on: SK-OV-3 ovarian
IGROV1 ovarian = tested on: IGROV1 ovarian
OVCAR-3 ovarian = tested on: OVCAR-3 ovarian
HS 578T breast = tested on: HS 578T breast
NCI/ADR-RES ovarian = tested on: NCI/ADR-RES ovarian
T-47D breast = tested on: T-47D breast
BT-549 breast = tested on: BT-549 breast
MDA-MB-435 melanoma = tested on: MDA-MB-435 melanoma
SW-620 colon = tested on: SW-620 colon
MCF7 breast = tested on: MCF7 breast
HCT-116 colon = tested on: HCT-116 colon
HCC-2998 colon = tested on: HCC-2998 colon
KM12 colon = tested on: KM12 colon

| SMILES | growth (MOLT-4 leukemia) | growth (SR leukemia) | growth (RPMI-8226 leukemia) | growth (OVCAR-8 ovarian) | growth (OVCAR-5 ovarian) | growth (OVCAR-4 ovarian) | growth (SK-OV-3 ovarian) | growth (IGROV1 ovarian) | growth (OVCAR-3 ovarian) | growth (HS 578T breast) | growth (NCI/ADR-RES ovarian) | growth (T-47D breast) | growth (BT-549 breast) | growth (MDA-MB-435 melanoma) | growth (SW-620 colon) | growth (MCF7 breast) | growth (HCT-116 colon) | growth (HCC-2998 colon) | growth (KM12 colon) |
| --- | --- | --- | --- | --- | --- | --- | --- | --- | --- | --- | --- | --- | --- | --- | --- | --- | --- | --- | --- |
| CCCC(C)C1(CC)C(=O)NC(=O)N(C)C1=O (stereo not given) | 101% (inactive) | 95% (inactive) | 103% (inactive) | 98.8% (inactive) | 109% (inactive) | 108% (inactive) | 89.3% (inactive) | 96.6% (inactive) | 108% (inactive) | 99.4% (inactive) | 104% (inactive) | 87% (inactive) | 105% (inactive) | 97.9% (inactive) | 101% (inactive) | 103% (inactive) | 114% (inactive) | 97.9% (inactive) | 110% (inactive) |
| Nc1ccc(-c2nc3cc(F)ccc3[se]2)cc1F | 63.5% (inactive) | 15.5% (inactive) | 63.2% (inactive) | 92.3% (inactive) | 47.9% (inactive) | 65.8% (inactive) | 55.1% (inactive) | 38.7% (inactive) | 81% (inactive) | 103% (inactive) | 91.5% (inactive) | 14.6% (inactive) | 67.8% (inactive) | 97.7% (inactive) | 97.2% (inactive) | 5.06% (active) | 58.9% (inactive) | 30.9% (inactive) | 54% (inactive) |
| CC(=O)[O][Hg][c]1c(N)c(C)cc(C)c1F | -11.2% (active) | -11.2% (active) | -12.3% (active) | -29.5% (active) | 47.3% (inactive) | 42% (inactive) | 69.8% (inactive) | -32.7% (active) | -45.8% (active) | 26.8% (inactive) | 74.6% (inactive) | -20% (active) | -14% (active) | -60.5% (active) | -19.5% (active) | -5.09% (active) | 25.7% (inactive) |  | 81.4% (inactive) |
| CNC12C3C4C1C1C2C3C41C(=O)N[C@H](C(=O)N(C)[C@H](C[C@@H](OC(C)=O)c1nc(C(=O)N[C@@H](Cc2ccccc2)C[C@H](C)C(=O)OC)cs1)C(C)C)C1CC1 (stereo not given in full) | -1.54% (active) | -12.7% (active) | -6.94% (active) | 20.1% (inactive) | 56.6% (inactive) | 44.5% (inactive) | 40.7% (inactive) | 17% (inactive) | -32.9% (active) | 32.3% (inactive) | 62% (inactive) | 50.9% (inactive) | -34.7% (active) | -18.5% (active) | 53.1% (inactive) | 15.7% (inactive) | 2.93% (active) | -60.8% (active) | -9.24% (active) |
| C=CC[Se]C(=O)c1ccccc1OC(C)=O | 14.7% (inactive) | 6.08% (active) | -22.8% (active) | -12.8% (active) | -32.1% (active) | -36% (active) | -28.8% (active) | 18.1% (inactive) | 2.36% (active) | -8.17% (active) | 0.132% (active) | -9.76% (active) | 28.9% (inactive) | 28.7% (inactive) | 11.1% (inactive) | -5.53% (active) | 5.71% (active) | 6.92% (active) | -24.1% (active) |
| OCCNC(Cc1ccccc1)c1ccc2c(c1)OCO2 (stereo not given) | 82.6% (inactive) | 99.1% (inactive) | 102% (inactive) | 98.7% (inactive) | 105% (inactive) | 117% (inactive) | 74.7% (inactive) | 107% (inactive) | 100% (inactive) | 103% (inactive) | 102% (inactive) | 60% (inactive) | 81.2% (inactive) | 108% (inactive) | 109% (inactive) | 92.9% (inactive) | 86.3% (inactive) | 99.3% (inactive) | 101% (inactive) |
| COc1cc2c(cc1OCCCCCn1c(-c3ccco3)nc3ccccc31)N=C[C@@H]1CCCN1C2=O | 6.41% (active) | 0.702% (active) | 28% (inactive) | 18.6% (inactive) | 7.02% (active) | 11.2% (inactive) | 42.3% (inactive) | -59.8% (active) | 12.9% (inactive) | 14.7% (inactive) | 11.2% (inactive) | 27.8% (inactive) | 18% (inactive) | -48.1% (active) | 15% (inactive) | 13.4% (inactive) | 14.5% (inactive) |  | 2.44% (active) |
| CC[C@H](C)[C@@H]1OC(=O)C(C)(C)[C@H](O)[C@H](Cc2ccccc2)OC(=O)[C@H](C(C)C)OC(=O)[C@@H](NC(=O)c2cccc(NC=O)c2O)[C@@H](C)OC1=O | 37.7% (inactive) | 43.3% (inactive) | 29% (inactive) | 51.3% (inactive) | 103% (inactive) | 28.7% (inactive) | 60.7% (inactive) | 53.6% (inactive) | 48.2% (inactive) | 73.4% (inactive) | 53.4% (inactive) | 33.2% (inactive) | 53.8% (inactive) | 53.2% (inactive) | 60.8% (inactive) | 40% (inactive) | 36.5% (inactive) |  | 53.5% (inactive) |
| CN1C(=O)C(=Cc2cn(CCCCCCn3c4ccccc4c(=O)c4ccccc43)c3ccccc23)C(=O)N(C)C1=O | 97.5% (inactive) | 77% (inactive) | 103% (inactive) | 95.2% (inactive) | 77% (inactive) | 95.2% (inactive) | 87% (inactive) | 90.5% (inactive) | 102% (inactive) | 101% (inactive) | 90.7% (inactive) | 75% (inactive) | 91.2% (inactive) | 107% (inactive) | 103% (inactive) | 81.1% (inactive) | 85.5% (inactive) |  | 98.7% (inactive) |
| O=C(CC1(O)C(=O)N(Cc2ccccc2)c2ccccc21)c1ccc(C(=O)NCC2CCC3(CC2)OOC2(CCCCC2)OO3)cc1 (stereo not given) | -49.9% (active) | -49.3% (active) | -26.7% (active) | -14.8% (active) | 21% (inactive) | -36.6% (active) | 54.3% (inactive) | -41.8% (active) | -82.4% (active) | -6.26% (active) | -47.1% (active) | -39.1% (active) | -31.1% (active) | -86.5% (active) | 6.2% (active) | 9.78% (active) | 15.5% (inactive) | 73.4% (inactive) | -73.9% (active) |
| CC(=O)[O][Hg][O]C(C)=O | 84.8% (inactive) | 11.9% (inactive) | 90.1% (inactive) | 98.7% (inactive) | 115% (inactive) | 94.3% (inactive) | 97.8% (inactive) | 53.2% (inactive) | 34.5% (inactive) | 106% (inactive) | 108% (inactive) | 52.9% (inactive) | 103% (inactive) | 85.7% (inactive) | 85.6% (inactive) | 55.9% (inactive) | 95.7% (inactive) |  | 87.5% (inactive) |
| CC1(C)C(C(=O)c2cn(CCCCF)c3ccccc23)C1(C)C | 77.8% (inactive) | 77.9% (inactive) | 81.5% (inactive) | 82% (inactive) | 103% (inactive) | 107% (inactive) | 102% (inactive) | 114% (inactive) | 105% (inactive) | 88.5% (inactive) | 98.1% (inactive) | 78.6% (inactive) | 100% (inactive) | 108% (inactive) | 99.1% (inactive) | 89% (inactive) | 90.4% (inactive) | 116% (inactive) | 102% (inactive) |
| COc1cccc(C=NC(Cc2cnc[nH]2)C(=O)O)c1O (stereo not given) | 120% (inactive) | 132% (inactive) | 48.1% (inactive) | 81.1% (inactive) | 85.5% (inactive) | 95.9% (inactive) | 102% (inactive) | 64.8% (inactive) | 102% (inactive) | 122% (inactive) | 98.4% (inactive) | 108% (inactive) | 91.1% (inactive) | 84.2% (inactive) | 102% (inactive) | 93.4% (inactive) | 97.8% (inactive) |  | 104% (inactive) |
| COC(=O)[C@@H](C)C[C@H](Cc1ccc(F)cc1)NC(=O)c1csc([C@@H](C[C@H](C(C)C)N(C)C(=O)[C@@H](NC(=O)[C@H]2CCCCN2C)C(C)C)OC(C)=O)n1 | 18.3% (inactive) | 14.9% (inactive) | 17.4% (inactive) | 30% (inactive) | 53.7% (inactive) | 49.2% (inactive) | 21.4% (inactive) | 25.3% (inactive) | -27.4% (active) | 34% (inactive) | 25.2% (inactive) | 77.3% (inactive) | -18.6% (active) | -28.8% (active) | 26.9% (inactive) | 22.2% (inactive) | 4.23% (active) |  | 12.4% (inactive) |
| C/C(=C\c1ccn(-c2ccc(N)c(F)c2)n1)[C@@H]1C[C@@H]2O[C@]2(C)CCC[C@H](C)[C@H](O)[C@@H](C)C(=O)C(C)(C)[C@@H](O)CC(=O)O1 | 6.16% (active) | 9.07% (active) | 8.95% (active) | 24.7% (inactive) | 19.4% (inactive) | 52.2% (inactive) | 50.7% (inactive) | 34% (inactive) | 2.8% (active) | 2.63% (active) | -3.5% (active) | 38.5% (inactive) | 12.2% (inactive) | -41.1% (active) | 44.7% (inactive) | 16.3% (inactive) | 10.7% (inactive) |  | 12.5% (inactive) |
| C=C1C[C@](OC)([C@H](O)C(=O)N[C@@H](OC)[C@@H]2C[C@@H](O)C(C)(C)[C@@H](C[C@@H](COC)OC)O2)O[C@H](C)[C@@H]1C | -51.7% (active) | -39.2% (active) | -72.5% (active) | -20.8% (active) | -29.8% (active) | -38.4% (active) | -9.43% (active) | -66.8% (active) | -43.9% (active) | -46.2% (active) | -42.3% (active) | -7.29% (active) | -59.9% (active) | -83.3% (active) | -64.3% (active) | -52.6% (active) | -16.7% (active) |  | -41.8% (active) |
